# Results from the supplement of paper PMC11732987, “Enantioselective OTUD7B fragment discovery through chemoproteomics screening and high-throughput optimisation” (Communications Chemistry, 2025).
# A number with no mark means an inactive call.
# How the values were obtained:
# Assay in all cases: log2 ratio of Biotin-Ahx-Ub-VS probe labelling (fragment/DMSO); higher = less target engagement (more negative = stronger competition), active = hit call of the paper (q ≤ 0.05, log2 ratio ≤ -1)
# Details in all cases: compound concentration: 200 uM; treatment time: 3 h
# USP16 = USP16 (UniProt Q9Y5T5)
# USP16, sequence (Q9Y5T5 whole entry, looked up, the tested form may be a part): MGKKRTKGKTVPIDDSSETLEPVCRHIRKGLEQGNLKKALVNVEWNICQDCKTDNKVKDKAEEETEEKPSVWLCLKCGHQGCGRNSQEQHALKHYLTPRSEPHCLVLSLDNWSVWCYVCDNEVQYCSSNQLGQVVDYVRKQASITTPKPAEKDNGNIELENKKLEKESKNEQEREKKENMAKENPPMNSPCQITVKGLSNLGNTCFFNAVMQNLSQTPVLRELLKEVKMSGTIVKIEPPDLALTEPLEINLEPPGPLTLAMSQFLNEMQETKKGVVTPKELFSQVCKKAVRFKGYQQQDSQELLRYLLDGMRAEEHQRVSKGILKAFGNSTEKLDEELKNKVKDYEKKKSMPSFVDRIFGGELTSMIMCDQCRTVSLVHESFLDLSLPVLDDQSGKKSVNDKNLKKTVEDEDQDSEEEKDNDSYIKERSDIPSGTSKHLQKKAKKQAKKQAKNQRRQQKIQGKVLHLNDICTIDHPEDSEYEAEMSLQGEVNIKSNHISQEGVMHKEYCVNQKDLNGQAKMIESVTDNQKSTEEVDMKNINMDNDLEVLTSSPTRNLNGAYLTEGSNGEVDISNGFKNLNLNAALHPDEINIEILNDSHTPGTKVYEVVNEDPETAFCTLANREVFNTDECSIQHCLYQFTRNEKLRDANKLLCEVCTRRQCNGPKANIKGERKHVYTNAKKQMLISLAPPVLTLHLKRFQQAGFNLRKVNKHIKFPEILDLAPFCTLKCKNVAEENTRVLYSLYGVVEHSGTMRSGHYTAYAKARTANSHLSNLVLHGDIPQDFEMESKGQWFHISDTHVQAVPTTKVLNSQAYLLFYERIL
# In short: (§1)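 The table lists average log2 ratios of fragment over vehicle, from an unpaired t-test on global-median-normalised Spectronaut label-free quantities. Proteins with ≥2 unique peptides were used. Samples were HEK293T lysate (495 µg) treated in triplicate with fragment at 200 µM or vehicle for 3 h, then with Biotin-Ahx-Ub-VS (0.5 µM final) for 1 h, with labelled DUBs NeutrAvidin-enriched and run by diaPASEF LC-MS/MS.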
# USP19 = target: T1, USP19 (UniProt O94966)
# T1 sequence (whole entry): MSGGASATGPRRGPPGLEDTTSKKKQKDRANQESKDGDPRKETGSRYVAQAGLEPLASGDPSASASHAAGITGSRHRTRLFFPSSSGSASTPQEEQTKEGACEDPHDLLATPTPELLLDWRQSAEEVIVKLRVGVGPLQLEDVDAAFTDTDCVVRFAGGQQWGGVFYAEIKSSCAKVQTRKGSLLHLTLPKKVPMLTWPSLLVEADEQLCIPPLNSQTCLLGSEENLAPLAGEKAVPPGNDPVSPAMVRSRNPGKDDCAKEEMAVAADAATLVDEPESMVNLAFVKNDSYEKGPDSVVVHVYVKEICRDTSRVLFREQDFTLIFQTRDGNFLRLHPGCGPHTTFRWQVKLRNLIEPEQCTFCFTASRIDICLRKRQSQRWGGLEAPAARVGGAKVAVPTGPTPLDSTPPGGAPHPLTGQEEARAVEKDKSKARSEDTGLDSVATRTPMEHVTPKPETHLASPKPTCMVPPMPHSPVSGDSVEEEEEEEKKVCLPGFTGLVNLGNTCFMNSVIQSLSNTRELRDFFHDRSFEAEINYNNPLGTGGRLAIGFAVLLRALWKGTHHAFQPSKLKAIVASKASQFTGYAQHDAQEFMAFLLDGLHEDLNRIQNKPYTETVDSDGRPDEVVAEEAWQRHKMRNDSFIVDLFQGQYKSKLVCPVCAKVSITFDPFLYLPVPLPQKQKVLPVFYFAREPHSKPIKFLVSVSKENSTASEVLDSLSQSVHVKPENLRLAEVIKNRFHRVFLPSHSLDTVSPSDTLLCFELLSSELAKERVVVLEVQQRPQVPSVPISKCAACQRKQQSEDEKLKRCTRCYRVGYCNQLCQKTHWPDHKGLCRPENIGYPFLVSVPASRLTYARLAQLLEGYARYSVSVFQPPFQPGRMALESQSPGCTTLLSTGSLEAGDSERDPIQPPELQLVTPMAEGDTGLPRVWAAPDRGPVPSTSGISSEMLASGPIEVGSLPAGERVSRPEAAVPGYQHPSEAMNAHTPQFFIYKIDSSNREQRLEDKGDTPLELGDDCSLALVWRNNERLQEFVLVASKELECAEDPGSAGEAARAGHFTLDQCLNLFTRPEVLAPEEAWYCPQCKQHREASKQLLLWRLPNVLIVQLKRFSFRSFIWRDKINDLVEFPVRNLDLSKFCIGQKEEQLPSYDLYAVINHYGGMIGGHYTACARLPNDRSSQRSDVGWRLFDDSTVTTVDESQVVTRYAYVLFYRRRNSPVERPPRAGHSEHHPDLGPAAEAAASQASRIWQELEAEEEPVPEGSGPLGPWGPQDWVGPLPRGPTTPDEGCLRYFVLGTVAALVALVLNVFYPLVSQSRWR
# In short: as §1
# USP24 = USP24 (UniProt Q9UPU5)
# USP24, sequence (Q9UPU5 whole entry): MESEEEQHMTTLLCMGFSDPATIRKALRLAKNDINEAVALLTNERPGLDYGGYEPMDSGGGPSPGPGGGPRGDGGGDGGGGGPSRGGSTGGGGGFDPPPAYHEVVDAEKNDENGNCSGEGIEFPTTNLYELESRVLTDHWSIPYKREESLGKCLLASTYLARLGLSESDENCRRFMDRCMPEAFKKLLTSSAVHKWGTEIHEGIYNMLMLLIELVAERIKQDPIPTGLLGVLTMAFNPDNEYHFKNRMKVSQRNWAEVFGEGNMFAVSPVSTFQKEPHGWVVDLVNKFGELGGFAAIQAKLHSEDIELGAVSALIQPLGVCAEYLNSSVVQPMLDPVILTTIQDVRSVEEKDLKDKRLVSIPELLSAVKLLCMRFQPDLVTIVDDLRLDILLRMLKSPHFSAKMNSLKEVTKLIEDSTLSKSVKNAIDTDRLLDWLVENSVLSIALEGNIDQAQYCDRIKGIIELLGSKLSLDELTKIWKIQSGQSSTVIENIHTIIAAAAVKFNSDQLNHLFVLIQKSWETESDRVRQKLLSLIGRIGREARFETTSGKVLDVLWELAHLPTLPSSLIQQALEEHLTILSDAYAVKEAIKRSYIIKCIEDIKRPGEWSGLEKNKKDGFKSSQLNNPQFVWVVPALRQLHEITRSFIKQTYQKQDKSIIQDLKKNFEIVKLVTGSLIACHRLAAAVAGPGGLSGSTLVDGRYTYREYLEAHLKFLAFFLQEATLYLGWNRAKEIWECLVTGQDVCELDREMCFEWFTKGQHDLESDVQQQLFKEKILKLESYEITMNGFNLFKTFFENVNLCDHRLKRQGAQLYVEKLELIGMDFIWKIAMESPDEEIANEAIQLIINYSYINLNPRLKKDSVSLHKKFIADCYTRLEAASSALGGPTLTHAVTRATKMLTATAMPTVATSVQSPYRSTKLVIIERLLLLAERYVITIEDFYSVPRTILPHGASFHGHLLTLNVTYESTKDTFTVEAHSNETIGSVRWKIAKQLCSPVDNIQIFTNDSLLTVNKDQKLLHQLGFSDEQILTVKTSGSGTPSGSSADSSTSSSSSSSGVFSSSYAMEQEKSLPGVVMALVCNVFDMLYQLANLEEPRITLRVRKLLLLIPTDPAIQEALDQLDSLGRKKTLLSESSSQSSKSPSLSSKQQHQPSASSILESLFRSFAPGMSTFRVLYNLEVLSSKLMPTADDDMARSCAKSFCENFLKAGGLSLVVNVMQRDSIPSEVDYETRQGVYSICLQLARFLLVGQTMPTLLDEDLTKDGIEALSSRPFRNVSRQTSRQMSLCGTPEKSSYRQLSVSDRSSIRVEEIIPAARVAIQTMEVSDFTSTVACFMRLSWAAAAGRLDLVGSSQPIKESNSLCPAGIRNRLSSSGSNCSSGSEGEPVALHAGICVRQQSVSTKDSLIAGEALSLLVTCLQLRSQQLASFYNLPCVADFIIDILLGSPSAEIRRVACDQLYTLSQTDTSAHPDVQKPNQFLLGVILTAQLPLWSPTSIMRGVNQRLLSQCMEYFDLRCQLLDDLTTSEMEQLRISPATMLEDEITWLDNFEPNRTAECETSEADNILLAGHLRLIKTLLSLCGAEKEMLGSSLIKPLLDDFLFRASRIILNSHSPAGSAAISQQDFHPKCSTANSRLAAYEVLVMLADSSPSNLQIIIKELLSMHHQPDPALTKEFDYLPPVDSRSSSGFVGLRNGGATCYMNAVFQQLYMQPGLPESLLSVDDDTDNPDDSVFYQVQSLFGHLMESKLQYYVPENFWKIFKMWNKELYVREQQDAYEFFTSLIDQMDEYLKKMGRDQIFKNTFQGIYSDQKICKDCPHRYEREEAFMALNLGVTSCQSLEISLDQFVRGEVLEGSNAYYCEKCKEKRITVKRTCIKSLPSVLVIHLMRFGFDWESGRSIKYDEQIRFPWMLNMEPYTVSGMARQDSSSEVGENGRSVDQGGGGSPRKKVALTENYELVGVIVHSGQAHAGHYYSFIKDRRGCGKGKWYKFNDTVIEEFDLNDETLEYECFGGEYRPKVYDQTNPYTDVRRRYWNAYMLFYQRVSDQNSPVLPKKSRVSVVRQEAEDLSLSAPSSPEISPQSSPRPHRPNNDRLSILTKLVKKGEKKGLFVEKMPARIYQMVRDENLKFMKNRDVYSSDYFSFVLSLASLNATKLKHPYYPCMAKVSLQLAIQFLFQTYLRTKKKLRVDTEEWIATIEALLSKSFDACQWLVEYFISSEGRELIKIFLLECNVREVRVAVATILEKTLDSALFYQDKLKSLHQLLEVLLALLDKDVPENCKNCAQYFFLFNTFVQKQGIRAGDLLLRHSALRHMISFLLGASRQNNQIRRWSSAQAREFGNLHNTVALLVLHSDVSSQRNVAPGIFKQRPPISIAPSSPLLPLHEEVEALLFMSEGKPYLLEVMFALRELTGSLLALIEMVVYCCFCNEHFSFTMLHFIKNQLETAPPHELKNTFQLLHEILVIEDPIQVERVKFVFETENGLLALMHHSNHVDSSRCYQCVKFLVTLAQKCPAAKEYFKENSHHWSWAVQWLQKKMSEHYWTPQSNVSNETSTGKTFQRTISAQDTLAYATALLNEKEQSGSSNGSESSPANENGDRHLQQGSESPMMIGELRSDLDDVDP
# In short: as §1
# USP25 = target: T2, USP25 (UniProt Q9UHP3)
# T2 sequence (whole entry): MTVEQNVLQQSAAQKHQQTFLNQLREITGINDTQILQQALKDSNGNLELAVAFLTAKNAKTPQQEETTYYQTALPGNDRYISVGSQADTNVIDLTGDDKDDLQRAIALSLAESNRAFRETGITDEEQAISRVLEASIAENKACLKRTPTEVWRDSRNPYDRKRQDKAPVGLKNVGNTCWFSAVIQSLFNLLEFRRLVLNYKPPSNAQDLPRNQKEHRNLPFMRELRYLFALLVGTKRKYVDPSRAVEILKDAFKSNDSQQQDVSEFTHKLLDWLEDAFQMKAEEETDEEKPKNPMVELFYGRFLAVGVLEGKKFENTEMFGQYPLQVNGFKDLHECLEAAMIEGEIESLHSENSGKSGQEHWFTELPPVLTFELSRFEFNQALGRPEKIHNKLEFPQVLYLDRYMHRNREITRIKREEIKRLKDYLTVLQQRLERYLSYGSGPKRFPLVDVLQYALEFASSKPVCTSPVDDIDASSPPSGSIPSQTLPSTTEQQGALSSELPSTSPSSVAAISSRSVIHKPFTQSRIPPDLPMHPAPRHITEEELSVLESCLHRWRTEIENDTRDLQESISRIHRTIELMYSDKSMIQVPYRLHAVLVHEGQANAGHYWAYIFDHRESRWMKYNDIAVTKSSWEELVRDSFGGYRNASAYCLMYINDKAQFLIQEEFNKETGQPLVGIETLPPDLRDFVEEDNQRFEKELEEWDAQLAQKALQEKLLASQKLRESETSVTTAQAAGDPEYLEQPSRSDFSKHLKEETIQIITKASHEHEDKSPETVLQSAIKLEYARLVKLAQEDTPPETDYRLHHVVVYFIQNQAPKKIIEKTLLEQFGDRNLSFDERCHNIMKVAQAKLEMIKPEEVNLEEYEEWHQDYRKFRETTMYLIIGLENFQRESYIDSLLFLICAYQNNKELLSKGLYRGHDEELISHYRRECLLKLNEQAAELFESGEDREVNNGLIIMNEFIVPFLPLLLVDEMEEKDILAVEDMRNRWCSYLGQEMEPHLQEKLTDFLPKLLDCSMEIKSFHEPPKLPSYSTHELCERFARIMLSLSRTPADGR
# In short: as §1
# USP28 = target: T3, USP28 (UniProt Q96RU2)
# T3 sequence (whole entry): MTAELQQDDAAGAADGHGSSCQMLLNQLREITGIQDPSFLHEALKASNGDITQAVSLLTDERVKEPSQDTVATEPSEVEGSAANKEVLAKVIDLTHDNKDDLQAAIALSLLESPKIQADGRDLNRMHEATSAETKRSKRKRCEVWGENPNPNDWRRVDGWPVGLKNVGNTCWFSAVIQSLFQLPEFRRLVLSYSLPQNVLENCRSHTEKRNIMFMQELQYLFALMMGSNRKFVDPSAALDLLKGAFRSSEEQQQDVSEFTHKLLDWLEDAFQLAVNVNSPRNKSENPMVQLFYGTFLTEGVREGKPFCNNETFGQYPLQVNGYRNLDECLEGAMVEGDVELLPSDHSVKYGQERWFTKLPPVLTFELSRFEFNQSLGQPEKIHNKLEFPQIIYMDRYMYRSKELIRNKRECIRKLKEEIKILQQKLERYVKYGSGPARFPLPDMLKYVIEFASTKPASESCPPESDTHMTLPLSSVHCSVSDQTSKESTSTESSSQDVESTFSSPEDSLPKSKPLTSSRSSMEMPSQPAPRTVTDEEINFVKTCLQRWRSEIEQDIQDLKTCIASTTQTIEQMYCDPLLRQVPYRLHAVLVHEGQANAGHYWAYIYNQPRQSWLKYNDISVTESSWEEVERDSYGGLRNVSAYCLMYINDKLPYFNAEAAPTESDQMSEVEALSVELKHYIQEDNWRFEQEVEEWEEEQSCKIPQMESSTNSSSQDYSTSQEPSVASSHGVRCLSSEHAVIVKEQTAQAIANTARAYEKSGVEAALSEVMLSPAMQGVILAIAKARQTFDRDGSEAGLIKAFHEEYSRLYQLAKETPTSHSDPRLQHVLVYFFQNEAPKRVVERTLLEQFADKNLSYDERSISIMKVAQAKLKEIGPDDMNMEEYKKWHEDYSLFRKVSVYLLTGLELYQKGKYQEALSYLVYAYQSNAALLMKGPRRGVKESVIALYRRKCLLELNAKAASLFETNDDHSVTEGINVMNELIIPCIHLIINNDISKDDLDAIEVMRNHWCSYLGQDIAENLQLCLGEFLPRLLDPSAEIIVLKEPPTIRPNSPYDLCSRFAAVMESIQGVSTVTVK
# In short: as §1
structure (smiles),measurement,setting,value
Cl.O=C(CCl)NCCN1CCc2ccccc21,log2 ratio of Biotin-Ahx-Ub-VS probe labelling,USP16,-0.252
same,log2 ratio of Biotin-Ahx-Ub-VS probe labelling,USP19,-0.976
same,log2 ratio of Biotin-Ahx-Ub-VS probe labelling,USP24,-1.05 (active)
same,log2 ratio of Biotin-Ahx-Ub-VS probe labelling,USP25,-0.576
same,log2 ratio of Biotin-Ahx-Ub-VS probe labelling,USP28,-1.11 (active)
